# ± gives the standard deviation of the averaged measurements. Over roughly 25,000 sequences, “ln(normalized median fluorescence intensity)” has its median near 8.6; the highest 2% begin near 10. The sample as a whole holds a higher share of the highest values than the screen did.
# Test system: PfAP2-EXP AP2 domain (GST-tagged)
# Experiment: gcPBM binding intensity (ln(normalized median fluorescence intensity)); higher = stronger DNA binding
# In short: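 An Agilent 4 × 180k array carrying primer-extended double-stranded 36-bp intergenic genomic probes and negative controls received GST-tagged P. falciparum DNA-binding domains expressed in E. coli, about 25 μg on average, for 1 h. The binding buffer contained 1× PBS, 1% milk, 0.2 mg/ml BSA, 0.5% salmon testes DNA and 0.03% Triton X-100. Binding intensity is the top Masliner-normalised natural-log median intensity across replicate spots of either probe orientation, read after Alexa488 anti-GST antibody staining and a 488 nm scan.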
row,Sequence,gcPBM binding intensity (ln)
1,GTAAGAAACAGACACACACACATATATATATATATA [CACACA_site794],10.2 ± 0.24
2,AAATATATAATACATATGTAATATGCATATATATAT [GTGCAC_negctrl_site450],9.72 ± 0.16
3,ATCAAAGATAAATTTACACACATATAAATATAAATA [CACACA_site7409],8.44 ± 0.56
4,GACACCTGCATGAAAGTGCAAAATAGAAAAGGAACA [GTGCAC_site9593],9.22 ± 0.38
5,TATTATTTTTCATATGCATGCAAAAATAAAAAAATA [TGCATGCA_site350],9.63 ± 0.35
6,ATATATATATATATGTGTACTTATATATTTAAAAAA [XGTACX_site1761],10 ± 0.27
7,ATATATATATATATAGTGCATAAAATAAGTTTCTAA,10.2 ± 0.28
8,TAATTATTTTCGGTACGTACTAATGTATATATAATT [XGTACX_site3895],8.67 ± 0.42
9,AAAAAAAAAAAAAAATGTACATAAAAATGATATAAT [XGTACX_site4096],8.7 ± 0.55
10,GTATTCTACAGACACATACACACATATATATATATA [CACACA_site3427],10.1 ± 0.22
11,TAATTTTTTTTAATAACACACATATAAATATAAATA [CACACA_site6521],8.17 ± 0.45
12,AGGTAGTTCTGTATCACACACATATAAATATAAATA [CACACA_site7110],8.48 ± 0.4
13,AATGTGCTCGCTATTACACACTCATTGGGATAAACT [CACACA_site7043],8.56 ± 0.4
14,AGGTGCAAAAATAAAACATGCAAAAATAAAAATGAA [TGCATGCA_site502],9.15 ± 0.44
15,TATTATATATATGTTGACATATTTGTACACTCCACT [TGCATGCA_negctrl_site200],8.79 ± 0.61
16,GAAAAAAAAAAAAAAAAACACACGGTACATTCAAAG [CACACA_site303],8.5 ± 0.58
17,TATTGTTATTAAAAATGTACATATAAATTTCTTATT [XGTACX_site1409],8.32 ± 0.33
18,AATATACAAAATATCACACATATAAAATAATATATA [CACACA_site6067],8.27 ± 0.5
19,ATACTTTTATTTTTGGTGCATATATCATGTAGACGT,9.025 ± 0.035
20,GTCCAATAAGGAAGAGTGCAAAAATTAAATAATATA [GTGCAC_site9751],8.76 ± 0.28
21,CAATTATTGTAATGCATGCACTGAATATAAAAAGAA,10.3 ± 0.23
22,AAAACTATATTAATGTGTACACATCAAAATATTAAT [XGTACX_site6767],8.65 ± 0.13
23,TATATATATAAGATTGTGCACATTAAAATGATAGAA [GTGCAC_site9621],9.265 ± 0.049
24,TTTTTAATTTTTTTTAAACACACACCGTACATTCAA [CACACA_site7925],8.54 ± 0.38
25,AAAAAAAAAATTAAATGTACATATATAATATATATA [XGTACX_site7245],8.62 ± 0.014

# From the supplement of paper PMC11417369
